D1 antagonist: Antagonist of Human D 1 Dopamine Receptor: qHTS; D(1A) dopamine receptor (Homo sapiens), P21728; HEK293 TREx D1 cells, calcium flux, dopamine EC80; active compounds read low; activity change, negative = inhibition, % at 10 µM; 360,000 compounds, 3.2% hits; in the data active means activity change below about -30%; further: on the % scale 0 is the no-effect control and ±100 the full control effect
Target sequence (P21728 whole entry, looked up): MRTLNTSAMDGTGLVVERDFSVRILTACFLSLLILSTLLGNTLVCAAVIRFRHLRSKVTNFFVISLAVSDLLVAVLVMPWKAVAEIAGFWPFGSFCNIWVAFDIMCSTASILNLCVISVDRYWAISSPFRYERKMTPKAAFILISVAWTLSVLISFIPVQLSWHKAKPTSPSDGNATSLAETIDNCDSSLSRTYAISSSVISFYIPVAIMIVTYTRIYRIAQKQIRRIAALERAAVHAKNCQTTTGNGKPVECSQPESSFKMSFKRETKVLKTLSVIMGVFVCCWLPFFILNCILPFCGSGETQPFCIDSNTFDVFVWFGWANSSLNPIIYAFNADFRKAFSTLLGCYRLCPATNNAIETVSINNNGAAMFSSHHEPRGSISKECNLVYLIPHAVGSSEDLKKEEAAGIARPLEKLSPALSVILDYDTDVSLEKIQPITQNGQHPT
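HEK293 T-REx cells expressing inducible, force-coupled D1 receptor; no-wash Ca dye, 30–90 min RT. Cmpd → 180 s read at 1 Hz → EC80 DA → 180 s read.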
D1 agonist: Allosteric Agonists of the Human D1 Dopamine Receptor: qHTS; 360,000 compounds, 1% hits; AID 504660, 2011; activation, % at 2 µM; HEK293 T-REx D1 cells, calcium flux, agonist mode; D(1A) dopamine receptor (Homo sapiens), P21728; in the data active means activation above about 30%; further: 0% is about no effect
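Inducible HEK293 T-REx D1 cells, force-coupled to calcium signalling, were plated at 4000 cells/well with tetracycline and held overnight at 30 C. After no-wash calcium dye loading, compound-evoked calcium rise over 180 s flagged agonists.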
D1 potentiator: Potentiators of Human D1 Dopamine Receptor: qHTS; D(1A) dopamine receptor (Homo sapiens), P21728; HEK293 TREx D1 cells, calcium flux, dopamine EC20 potentiation; potentiation, % at 10 µM; 360,000 compounds, 0.036% hits; in the data active means potentiation above about 30%; further: 0% is about no effect
DRD3 agonist: qHTS of D3 Dopamine Receptor Agonist: qHTS; D3R DiscoveRx beta-arrestin cells, luminescence, 90 min; AID 652048, 2013; max activation, %; D(3) dopamine receptor (Homo sapiens), P35462; 410,000 compounds, 0.58% hits; in the data active means max activation above about 30%; further: 0% is about no effect
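Agonist mode: compounds and dopamine controls were applied to plated cells for 90 min at 37 degrees C after an overnight attachment at 1500 cells/well. Luminescent read-out followed 30 - 60 minutes at room temperature with DiscoveRx detection reagent.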
DRD3 antagonist: qHTS of D3 Dopamine Receptor Antagonist: qHTS; D(3) dopamine receptor (Homo sapiens), P35462; D3R cells, DiscoveRx beta-arrestin luminescence, antagonist mode; active compounds read low; max response, negative = inhibition, %; 360,000 compounds, 2.5% hits; in the data active means max response below about -50%; inconclusive means no clear call, values can overlap the other calls; further: on the % scale 0 is the no-effect control and ±100 the full control effect
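Cells expressing the human receptor were seeded at 1500 cells/well, incubated overnight at 37 degrees C in 5% CO2, then exposed to library compounds with dopamine controls for 90 minutes at 37 degrees C before luminescent detection.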
* hit, by the source's call; ? = inconclusive; · = no result given; ! = not active in a repeat. Rows were chosen to be rich in hits. Some 6% of all compounds tested hit in one or more screens of this group.

SMILES	D1 antagonist	D1 agonist	D1 potentiator	DRD3 agonist	DRD3 antagonist
C=CCCCCCCCCC(=O)OC	·	·	·	1	·
Cc1ccccc1Cc1c(C)nc2nc(SCC(=O)N(C)c3ccccc3)nn2c1C	2	-1	0	3	·
O=C(NCCN1CCCC1)c1cccc(Cl)c1	1	3	0	-22	?
O=C(COc1ccccc1)NCCc1csc(-c2ccc(Cl)cc2)n1	-49*	14	-3	3	·
COc1ccc2oc(=O)c(C(=O)N3CCN(c4ccccc4)CC3)cc2c1	-41*	0	-1	5	-7
CCOc1ccc(/C(C)=N/NC(=O)c2nnn(-c3nonc3N)c2-c2cccs2)cc1	107	115*	41*	-2	20
CCCCCC/C(=N\NS(C)(=O)=O)c1ccccc1	-68*	-1	29	4	-10
CC1(C)CC(=O)C2=C(C1)OC1=C(C(=O)CC(C)(C)C1)C2c1ccc(O)c([N+](=O)[O-])c1	1	-1	1	0	0
CCCC(=O)N1CC(=O)Nc2ccc(C)cc2C1c1ccc(F)cc1 (configuration not stated)	-88*	-1	-7	-4	-8
COc1cccc(NC(=O)N2CCN(c3cccc(C)c3)C(C)C2)c1 (configuration not stated)	-83*	30	-11	6	26
COc1ccc(C(CNC(=O)C(C)Oc2ccc(Br)cc2)N2CCCCC2)cc1 (configuration not stated)	10	7	·	-18	-92*
O=C(Nc1ccc(S(=O)(=O)NCc2ccco2)cc1)c1ccc(F)cc1	-35*	3	-8	8	-1
CC(C)(C)OC(=O)N1CCC(NC(=O)c2[nH]cnc2C(=O)Nc2cccc(Cl)c2)CC1	·	1	3	66*	0
CC(=O)c1ccc(NC(=O)COC(=O)c2ccccc2Nc2ccccc2)cc1	-8	5	1	-1	-51*
Cc1ccc(CNC(=O)c2ccc(CSCc3ccc(Cl)cc3)o2)cc1	-13	19	-2	-7	·
CCC1(c2ccc(F)cc2)NC(=O)N(CC(=O)c2cc(C)n(C3CC3)c2C)C1=O (configuration not stated)	-3	41*	-2	0	10
COc1ccc(CCn2c(N)cc(=O)[nH]c2=S)cc1OC	-10	0	-10	-2	-2
Cc1cc2nc(-c3ccc(OCc4ccccc4)cc3)cc(C(F)(F)F)n2n1	-3	1	3	1	·
CCOC(=O)N1CCN(C(=O)c2ccc3[nH]c(C)c(C)c3c2)CC1	·	·	·	8	27
O=C(COc1ccccc1)NNC(=S)NC(=O)c1ccccc1	-4	2	-4	-5	-11
COc1ccc(F)cc1-c1cc(C(=O)NCc2cccc(C(F)(F)F)c2)[nH]n1	·	·	·	-5	-24
Cc1nc2cc(-c3ccc(F)cc3)[nH]n2c(=O)c1C	6	3	-2	-2	-16
O=C(NCCn1ccc2ccccc21)c1ccc(Cl)cc1	-34*	0	-4	-13	·
COc1ccc(-n2ccn(CC(=O)Nc3ccc(C)cc3C)c(=O)c2=O)cc1	0	12	-4	4	·
CSc1ccc(CN2CCC(C)(Oc3ccccc3C)C2)cc1 (configuration not stated)	·	·	·	-10	?
SMILES	D1 antagonist	D1 agonist	D1 potentiator	DRD3 agonist	DRD3 antagonist
Cc1c(Cl)cccc1NC(=O)CN1C(=O)COc2ccc(S(=O)(=O)N3CCCCCC3)cc21	24	3	-4	6	·
Cc1nc(Nc2ccc(S(=O)(=O)N3CCCCC3C)cc2)c2nnn(Cc3ccccc3)c2n1 (configuration not stated)	36	3	4	-5	-59*
FC(F)(F)c1cc(-c2ccccc2)nc(NC2CCCC2)n1	12	6	0	1	34
CC1(C(=O)NS(=O)(=O)c2ccc(F)cc2F)CCN1C(=O)C1CCCCC1 (configuration not stated)	·	·	·	-2	-11
Cc1ccc(NC(=O)Nc2cc(S(C)(=O)=O)ccc2Cl)cc1	-38*	3	-3	-4	-10
Cc1cccn2c(=O)cc(CSc3nnc(NC(=O)C(C)C)s3)nc12	0	2	0	-6	·
CCc1nnc(NS(=O)(=O)c2ccc(NC(=O)c3ccc(Cl)cc3)cc2)s1	3	1	-1	-5	-17
Cc1ccc(C)c(N2CCN(C(=O)CCc3c(C)nn(-c4ccc(N5CCCC5)nn4)c3C)CC2)c1	9	2	-1	4	·
CCC(Sc1nc2ccncc2[nH]1)C(=O)Nc1cc(Cl)ccc1C (configuration not stated)	-44*!	6	-5	35*!	152
CC1(C)CC2(C)Nc3ccccc3N2C(=S)N1 (configuration not stated)	-3	4	-3	2	4
CN1CCN(S(=O)(=O)c2ccc(NC(=O)COc3ccccc3Cl)cc2)CC1	-53*	8	-9	-7	4
COc1ccc(NC(=O)C2(C)CCN2C)cc1OC (configuration not stated)	·	·	·	-9	0
CCOc1ccccc1CNC(=O)CCCn1ncn2c(cc3occc32)c1=O	-40*!	1	-2	5	-6
CCOc1ccc(C(=O)N2CCC(c3ccncc3)CC2)cc1	-11	3	-3	-28	·
Cc1sc2ncnc(N3CCC(C(=O)NNC(=O)COc4ccccc4F)CC3)c2c1C	-40*	5	3	34*	10
O=C(NC1CCCCC1)C(CCc1ccccc1)N1CCc2ccccc2C1 (configuration not stated)	·	·	·	-14	-59*
Cc1cc(S(=O)(=O)C(CNC(=O)COc2ccc(Cl)cc2)c2cccs2)ccc1F (configuration not stated)	-2	17	1	9	·
Clc1cccc2c1CCN(Cc1nc(-c3cnccn3)no1)C2	-90*	0	-14	3	-7
CCOC(=O)C1(CCOc2ccccc2)CCN(Cc2cccc3nonc23)CC1	-5	9	5	-4	-89*
CCOc1ccccc1NC(=O)Cn1cc(C(=O)c2ccc(Cl)cc2)c(=O)c2ccc(C)nc21	-2	0	0	-4	·
COCCNC(=O)C1(C)CCN(C(=O)c2ccc3ccccc3n2)C1 (configuration not stated)	·	·	·	-3	12

Screens as filed in PubChem BioAssay.
